Assay results as given in PubChem BioAssay (Tox21).
“And” between values parts separate entries of the source, which are not always exact repeats. Equal values may be shown once. Inconclusive results are not listed. More than one record can exist for a structure, and the calls need not agree. The source made the active and inactive calls. Unless noted, calls follow the shape of the dose curve; as a rule, active = well fitted curve in the direction sought with a large enough effect in the repeat runs; inconclusive = weak or mixed curves; inactive = no such curve, though single readings can be large; an effect the other way counts as inactive or inconclusive.

What was measured:
[1] = qHTS assay for small molecule agonists of the p53 signaling pathway (AID 651631; calls by dose curve; also: nearly all actives have a fitted effect of over 15% in size; also: potency is read from the fitted curve at half-maximal effect)
Procedure, shortened: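 HCT-116 cells carrying a beta-lactamase reporter under p53 response elements were dosed with compound for 16 h at 37 °C. LiveBLAzer B/G FRET substrate was then added for 2 h at room temperature, and fluorescence intensity was read to detect pathway agonism.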

[2] = qHTS assay for small molecules that induce genotoxicity in human embryonic kidney cells expressing luciferase-tagged ATAD5 (AID 651632); also: nearly all actives have a fitted effect of over 15% in size; also: potency is read from the fitted curve at half-maximal effect
Procedure, shortened: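 Genotoxicity read-out via ATAD5-luciferase: HEK293T cells, 16 hr compound incubation at 37C, Amplite detection.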

[3] = qHTS assay for small molecule agonists of the p53 signaling pathway - cell viability (AID 651633; calls by dose curve;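 also: p53RE-bla HCT reporter cells with a stable beta-lactamase p53 reporter; series mostly up to about 83 µM; nearly all actives have a fitted effect of over 30% in size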)
Procedure, shortened: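 p53RE-bla cells were treated with compound for 16 hours at 37 C. Cytotoxicity was then measured as CellTiter-Glo luminescence after 30 min at room temperature.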

[4] = qHTS assay for small molecules that induce genotoxicity in human embryonic kidney cells expressing luciferase-tagged ATAD5 - cell viability (AID 651634; calls by dose curve; also: nearly all actives have a fitted effect of over 25% in size)
Procedure, shortened: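 Live-cell protease activity (CellTiter-Fluor, fluorescence) indicates viability. HEK293T cells with luciferase-tagged ATAD5; 15.5 hr compound treatment at 37C.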

[5] = qHTS assay for small molecule disruptors of the mitochondrial membrane potential - cell viability (AID 720634; calls by dose curve; also: nearly all actives have a fitted effect of over 20% in size; also: potency is read from the fitted curve at half-maximal effect)
Procedure, shortened: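 Human hepatoma HepG2 cells were treated for 1 hr with test chemicals, then given m-MPI dye and CellTiter-Glo. Cell viability reflects luminescence proportional to cellular ATP.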

[6] = qHTS assay for small molecule disruptors of the mitochondrial membrane potential (AID 720635); also: potency is read from the fitted curve at half-maximal effect
Procedure, shortened: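 HepG2 cells exposed to compound 1 hr at 37C, then Mito-MPS dye 30 min. Ratio read of aggregate (540/590 nm) versus monomer (490/535 nm) fluorescence.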

[7] = qHTS assay to test for compound auto fluorescence at 590 nm (red) in HepG2 cells (AID 720674)
Procedure, shortened: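 Seeding: 2,000 HepG2 cells/well, MEM/10% FBS, overnight 37 C. Dosing: compound vs DMSO. Incubation: 1 hr, 37 C, 5% CO2. Read: fluorescence 540 ex/590 em, Rose Bengal sodium as red reference.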

[8] = qHTS assay to test for compound auto fluorescence at 535 nm (green) in HepG2 cells (AID 720675)
[9] = qHTS assay to test for compound auto fluorescence at 460 nm (blue) in HEK293 cells (AID 720678)
Procedure, shortened: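 Blue read-out at excitation 405 nm and emission 460 nm follows overnight compound exposure of HEK293 cells at 37C in 5% CO2. Activity is given as auto fluorescence equivalency to triamterene.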

[10] = qHTS assay to test for compound auto fluorescence at 590 nm (red) in HEK293 cells (AID 720679)
Procedure, shortened: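 Red channel, Ex/Em 540/590nm; signal expressed as equivalency to Rose Bengal sodium. HEK293, 2,000 cells/well, 10% dialyzed FBS; 23 nL compound pinned after 4-5 hr attachment; overnight 37C/5% CO2 before reading.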

Measured: Potency

COc1ccc(C(=O)c2ccccc2)c(O)c1
inactive: all assays above

O=C1CCCCCN1
inactive: all assays above

CCCCNC(=O)NS(=O)(=O)c1ccc(N)cc1
inactive: all assays above

C#C[C@]1(O)CC[C@H]2[C@@H]3CCC4=CC(=O)CC[C@@H]4[C@H]3CC[C@@]21CC
inactive and 48.6 µM (active): [5]
inactive: all other assays above

CC1(C)O[C@@H]2[C@@H](CO[C@@]3(COS(N)(=O)=O)OC(C)(C)O[C@@H]23)O1
inactive: all assays above

CC1=NN(c2ccccc2)C(=O)C1
active: [6] 11.9 µM and 61.5 µM
inactive: all other assays above

COc1ccccc1O
inactive and 4.35 µM (active): [1]
inactive: all other assays above

Oc1cccc(O)c1
inactive: all assays above

CC(=O)CCC(C)C
inactive: all assays above

Nc1cccc(N)c1
active: [6] 24 µM
inactive: all other assays above

C/C=C/c1ccc(O)c(OC)c1
active: [6] 61.1 µM
inactive: all other assays above

COC(=O)C1CCC(C(=O)OC)CC1 (stereo not given)
inactive: all assays above

C=C(C)OC(C)=O
inactive: all assays above

C[C@]12C[C@H](O)[C@H]3[C@@H](CCC4=CC(=O)CC[C@@]43C)[C@@H]1CC[C@@H]2C(=O)CO
inactive: all assays above

CC(=O)OC/C=C(C)/C=C/C=C(C)/C=C/C1=C(C)CCCC1(C)C
inactive: all assays above

CCCCCCCCCCCCCC(=O)OC(C)C
inactive: all assays above

CN(C)Cc1cc(CN(C)C)c(O)c(CN(C)C)c1
inactive: all assays above

COC(=O)c1ccc(C=O)cc1
inactive: all assays above

CC(C)=CCC/C(C)=C/CO
not listed: [6]
inactive: all other assays above

NC(=O)NO
inactive: all assays above

CCCCOCCOCCSC#N
inactive: all assays above

C=C(C)C(N)=O
inactive: all assays above

Cc1cccc(C)c1O
inactive: all assays above

CCCCCCCC(=O)OCC(O)CO (stereo not given)
inactive: all assays above

CC(=O)Oc1ccccc1C(=O)O
inactive: all assays above

O=C(O)CN(CC(=O)O)CC(=O)O
not listed: [5] | [6]
inactive: all other assays above

COc1cc(C=O)ccc1O
inactive: all assays above

OC[C@@H](O)[C@@H](O)[C@H](O)[C@H](O)CO
inactive: all assays above

CCOC(=O)C(C)(C)Oc1ccc(Cl)cc1
inactive: all assays above

C=CCOC(=O)CC(C)C
inactive: all assays above

CCN1CCCC1=O
not listed: [4]
inactive: all other assays above

Cc1ccc(O)c(-n2nc3ccccc3n2)c1
active: [2] 9.44 µM and 6.11 µM | [5] 30.6 µM | [6] 21.1 µM and 60.6 µM and 30.6 µM
not listed: [4]
inactive: all other assays above

COc1ccccc1NC(=O)CC(C)=O
not listed: [4]
inactive: all other assays above

O=[N+]([O-])c1ccc(O)cc1
active: [6] 71.2 µM and 61.1 µM
not listed: [4]
inactive: all other assays above

Cc1c(N(C)CS(=O)(=O)O)c(=O)n(-c2ccccc2)n1C
not listed: [4]
inactive: all other assays above

C[C@]12C=CC(=O)C=C1CC[C@@H]1[C@@H]2C(=O)C[C@@]2(C)[C@H]1CC[C@]2(O)C(=O)CO
not listed: [4]
inactive: all other assays above

CC(C)Cc1ccc(C(C)C(=O)O)cc1 (stereo not given)
not listed: [4]
inactive: all other assays above

Cc1cccc(Nc2cc(Cl)nc(SCC(=O)O)n2)c1C
not listed: [4]
inactive: all other assays above

COCCOCCOC
not listed: [4]
inactive: all other assays above

CC(C)CC(C)CC(O)CC(C)C (stereo not given)
not listed: [4]
inactive: all other assays above

CC(=O)c1ccc(S(=O)(=O)NC(=O)NC2CCCCC2)cc1
not listed: [4]
inactive: all other assays above

O=C(O)CCCCC1CCSS1 (stereo not given)
not listed: [4]
inactive: all other assays above
